From PubChem BioAssay
Most compounds without a hit are left out; they make up all but 5.4% or so of the library.
VACV Venus inh: qHTS for Stage-Specific Inhibitors of Vaccinia Orthopoxvirus: Venus Reporter Primary qHTS. Vaccinia virus Venus reporter expression, fluorescence. Potency, µM (doses to about 36.5 µM), usual class: inhibitors. actives 0.46% (n = 330,000). AID 720580, 2013; calls by dose curve; tested in A549 cells; note: nearly all actives have a fitted effect of over 30% in size
Lassa entry inh: qHTS for Inhibitors of binding or entry into cells for Lassa Virus. Lassa virus pseudotype entry inhibition, cell reporter. Potency, µM (series often up to 37.9 µM), actives largely listed as inhibitors. actives 1.2% (n = 300,000); calls by dose curve; tested in HEK293 cells; note: nearly all actives have a fitted effect of over 50% in size
MARV entry inh: qHTS for inhibitors of binding or entry into cells for Marburg Virus; actives 1.8% (n = 300,000); Potency, µM (top dose mostly 37.8 µM), actives largely listed as inhibitors; Marburg virus pseudotyped entry inhibition, cell reporter; calls by dose curve; tested in HEK293 cells
Sm TGR inh: qHTS Assay for the Inhibitors of Schistosoma Mansoni Peroxiredoxins. AID 485364, 2010. actives 3% (n = 360,000). purified TGR, DTNB reduction, TNB absorbance 405 nm. Schistosoma mansoni thioredoxin glutathione reductase (TGR), Q962Y6. Potency, µM (titrated, usually from 114 µM), actives largely listed as inhibitors; active = well fitted inhibition curve with a large enough effect; inconclusive = small, poorly fitted or top-dose-only effect; inactive = no such curve, though single readings can be large or run the other way; note: nearly all actives have a fitted effect of over 60% in size
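TGR 20 nM + NADPH 100 uM (dispensed conc.), cpd preinc 15 min RT; start with NADPH (500 uM addition) then DTNB (15 mM addition). Kinetic TNB absorbance, 405 nm filter. Four-parameter Hill fit across titration.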
VACV mCherry inh: qHTS for Stage-Specific Inhibitors of Vaccinia Orthopoxvirus: mCherry Reporter Primary qHTS; Vaccinia virus mCherry reporter infection, fluorescence; actives 0.63% (n = 310,000); AID 720579, 2013; Potency, µM (titrated, usually from 36.5 µM), most hits filed as inhibitors; calls by dose curve; tested in A549 cells; note: nearly all actives have a fitted effect of over 35% in size
FMDV inh: High Throughput Screening for Foot and Mouth Disease Virus Antivirals | AID 1159524, 2015 | FMDV antiviral cell-based qHTS | Potency, µM (series often up to 57.9 µM), most hits filed as inhibitors | actives 1.2% (n = 410,000); calls by dose curve; tested in HEK293T cells; note: read-out not given here; nearly all actives have a fitted effect of over 45% in size
Large screens that a line does not name were inactive; ! = a repeat was not active.

COC[C@@H]1OC(=O)c2coc3c2[C@]1(C)C1=C(C3=O)[C@H]2CCC(=O)[C@]2(C)C[C@@H]1OC(C)=O	none (no result: VACV Venus inh, Lassa entry inh, Sm TGR inh, VACV mCherry inh, FMDV inh)
CCOc1ccc2oc(C(=O)NC3CCN(Cc4ccccc4)CC3)c(C)c2c1	Lassa entry inh 11µM, MARV entry inh inconclusive, FMDV inh inconclusive
O=C1C(=Cc2ccc(F)cc2)CCc2ccccc21	none (no result: Lassa entry inh, MARV entry inh, Sm TGR inh)
COc1ccc(N2CCN(C(=O)CS(=O)(=O)c3cccc4nsnc34)CC2)cc1	Sm TGR inh 50µM (no result: MARV entry inh)
O=C(COC(=O)c1ccccc1)NCc1ccco1	none
NC(=O)C1CCN(C2=C(NS(=O)(=O)c3ccc(Cl)cc3)C(=O)c3ccccc3C2=O)CC1	Sm TGR inh 11µM (no result: VACV Venus inh, Lassa entry inh, MARV entry inh, VACV mCherry inh)
CCOC(=O)c1c(-c2ccc(C)o2)csc1NC(=O)CN1CCN(CC)CC1	Lassa entry inh inconclusive, MARV entry inh inconclusive, Sm TGR inh 50µM (no result: FMDV inh)
CCCCCN1C=CC(=C2C(=O)c3ccccc3C2=O)C=C1	FMDV inh 2.8µM (no result: Lassa entry inh, MARV entry inh)
CN(C)CCNC(=O)c1ccc(Sc2ccc(Br)cc2)c([N+](=O)[O-])c1	VACV Venus inh inconclusive, Lassa entry inh inconclusive, MARV entry inh inconclusive, VACV mCherry inh 10µM
Cc1ccc2nc(N3CCC(C(=O)N4CCC5(CC4)OCCO5)CC3)sc2c1	MARV entry inh 7.9µM (no result: VACV mCherry inh)
CSc1nc2c(sc3ccccc32)c(=O)n1Cc1ccc(C)cc1	Lassa entry inh inconclusive (no result: MARV entry inh)
O=C1NN(c2ccccc2)C(=O)/C1=C\c1ccccc1	MARV entry inh inconclusive, Sm TGR inh inconclusive
Cc1c(CCOC(=O)c2ccc(N3CCOCC3)c([N+](=O)[O-])c2)sc[n+]1CC#N	Lassa entry inh 13µM, MARV entry inh inconclusive, Sm TGR inh 0.891µM, VACV mCherry inh inconclusive, FMDV inh inconclusive
CCN1C(=O)CC(c2ccccc2)N(C2CCCC2)c2nc(Nc3ccc(C(=O)NC4CCN(C)CC4)cc3OC)ncc21 (stereo unspecified)	VACV Venus inh inconclusive (no result: Lassa entry inh, MARV entry inh, Sm TGR inh)
COc1ccc(C2CC(=O)c3c([nH]c(C(=O)OC(C)C)c3C)C2)cc1OC (stereo unspecified)	MARV entry inh inconclusive, FMDV inh inconclusive
CC1=C(C(N)=O)C(c2ccc(Br)cc2)n2nc(CCCO)nc2N1 (stereo unspecified)	none (no result: VACV Venus inh, Lassa entry inh, MARV entry inh, VACV mCherry inh)
O=C(COc1cc(F)ccc1[N+](=O)[O-])Nc1ccc(N2CCOCC2)cc1	Sm TGR inh 44.7µM
CN=C(c1ccco1)n1c(=S)nc(-c2ccco2)n(C)c1=S	VACV Venus inh 13µM, VACV mCherry inh inconclusive
O=C(CCc1nnc(CCCCc2ccccc2)o1)N1CCN(CCO)CC1	Lassa entry inh inconclusive
COc1ccc2oc(-c3ccc(C)c(NC(=O)c4ccc5c(c4)OCCO5)c3)nc2c1	none
CCN1C(=O)NC(CCc2ccccc2)C(C(C)=O)=C1C (stereo unspecified)	none (no result: VACV Venus inh, Lassa entry inh, Sm TGR inh, VACV mCherry inh, FMDV inh)
Nc1ccccc1C#CC(=O)c1ccccc1	VACV Venus inh 22.4µM, Sm TGR inh 0.501µM, VACV mCherry inh inconclusive, FMDV inh inconclusive (no result: Lassa entry inh, MARV entry inh)
CCOC(=O)c1cc(-c2ccc3c(c2)OCCO3)n[nH]1	VACV Venus inh inconclusive, Lassa entry inh inconclusive, MARV entry inh 5.62µM
CC(C)c1ccc(NC(=O)c2ccc(=O)n(Cc3ccccc3)c2)cc1	none (no result: MARV entry inh)
Cc1ccc(S(=O)Cc2nc(-c3ccc(C(=O)NC(C)c4ccccc4)cc3)oc2C)cc1 (stereo unspecified)	Sm TGR inh 14µM (no result: MARV entry inh)
O=C(Nc1ccccc1Cl)N1CCC2(CC1)Oc1ccccc1C(=O)N2Cc1ccc(F)cc1	FMDV inh inconclusive
Cc1cc(C)cc(C(=O)Nc2ccc(NC(=O)c3cccs3)cc2)c1	VACV Venus inh inconclusive, MARV entry inh inconclusive, VACV mCherry inh 10µM
Cc1ccccc1OCC(=O)N/N=C/c1ccc(N2CCOCC2)o1	Sm TGR inh 7.9µM (no result: VACV Venus inh, Lassa entry inh, MARV entry inh, VACV mCherry inh)
O=c1[nH]cnc2c1ncn2C1OC(CO)C(O)C1O (stereo unspecified)	VACV mCherry inh inconclusive (no result: Lassa entry inh, MARV entry inh, Sm TGR inh)
CCN(C(=O)C1CCCN(c2ncnc3c2nc2n3CCCCC2)C1)c1cccc(C)c1 (stereo unspecified)	Lassa entry inh inconclusive, FMDV inh inconclusive (no result: MARV entry inh)
